Hits are enriched below; roughly 6% of the tested compounds scored in any of these assays.
VDR inhibitor: inhibitors of human vitamin D receptor | VDR-SRC2-3 peptide fluorescence polarization, 2 h | Potency, µM, for the others: max response, negative = inhibition, hits mostly inhibitors | 400,000 tested, 0.93% active | AID 504847
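Inhibition of the VDR/SRC2-3 peptide interaction is quantified by fluorescence polarization. Compounds (23 nl, pintool) incubate with the reagents for 2 hours at ambient room temperature.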
Tau ThT inhib: inhibitors of human tau fibril formation, thioflavin T binding; Potency, µM (series often up to 57.4 µM), for inactives: at the top dose activity, negative = inhibition, hits mostly inhibitors; AID 1460; 270,000 tested, 2.1% active; recombinant tau K18 P301L, heparin-induced fibrillization, ThT fluorescence; also: nearly all actives have a fitted effect of over 55% in size
Target sequence (P10636 561-689 P618L limits assumed): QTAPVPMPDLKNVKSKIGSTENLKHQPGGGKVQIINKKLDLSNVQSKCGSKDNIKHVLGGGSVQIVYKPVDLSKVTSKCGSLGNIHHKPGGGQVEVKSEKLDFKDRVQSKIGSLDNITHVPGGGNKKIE
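In this qHTS, human K18 P301L tau is incubated with compound and heparin for 6 hr at 37 C, and Thioflavin T fluorescence then reports fibril load.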
Sfp inh: inhibitors of Bacillus subtilis Sfp phosphopantetheinyl transferase. Biochemical Sfp PPTase activity, qHTS. Q9F4F7. Potency, µM, without a hit: largest response in the series, negative = inhibition, actives largely listed as inhibitors. 310,000 tested, 3.5% active;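 also: the enzyme is Sfp with the accession as filed and its product quenches rhodamine fluorescence; 0% = enzyme reaction without inhibitor and -100% = no enzyme wells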
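Sfp 15 nM + cpd, 15 min RT; start w/ rhodamine-CoA 5 uM, BHQ-2-YbbR 12.5 uM (final); 50 mM Hepes pH 7.6, 10 mM MgCl2, 0.01% NP-40, 0.01% BSA; read 525/598 nm at 0 and 30 min.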
Tau fluor counter: counter-screen for tau fibril formation inhibitors; tau K18 P301L (four-repeat tau fragment) Alexa594 fluorescence, heparin fibrillization; Potency, µM (doses to about 57.7 µM), for the others: at the top dose activity change, negative = decrease; 280,000 tested, 0.93% active; AID 1463; also: nearly all actives have a fitted effect of over 55% in size
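Human K18 P301L tau (15 uM unlabeled plus 0.24 uM Alexa 594-labeled, final) in 100 mM sodium acetate pH 7 was mixed with compound and 20 uM heparin and incubated 6 hr at 37 C.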
PLK1 PBD inh: PLK1 (human) polo-box domain binding inhibition. P53350. Plk1 PBD binding of FITC phosphopeptide, fluorescence polarization. Potency, µM, for the others: max response, negative = inhibition, hits mostly inhibitors. 360,000 tested, 2.8% active; also: series mostly up to about 57 µM; nearly all actives have a fitted effect of over 65% in size
Target sequence (P53350 whole entry, looked up, the tested form may be a part): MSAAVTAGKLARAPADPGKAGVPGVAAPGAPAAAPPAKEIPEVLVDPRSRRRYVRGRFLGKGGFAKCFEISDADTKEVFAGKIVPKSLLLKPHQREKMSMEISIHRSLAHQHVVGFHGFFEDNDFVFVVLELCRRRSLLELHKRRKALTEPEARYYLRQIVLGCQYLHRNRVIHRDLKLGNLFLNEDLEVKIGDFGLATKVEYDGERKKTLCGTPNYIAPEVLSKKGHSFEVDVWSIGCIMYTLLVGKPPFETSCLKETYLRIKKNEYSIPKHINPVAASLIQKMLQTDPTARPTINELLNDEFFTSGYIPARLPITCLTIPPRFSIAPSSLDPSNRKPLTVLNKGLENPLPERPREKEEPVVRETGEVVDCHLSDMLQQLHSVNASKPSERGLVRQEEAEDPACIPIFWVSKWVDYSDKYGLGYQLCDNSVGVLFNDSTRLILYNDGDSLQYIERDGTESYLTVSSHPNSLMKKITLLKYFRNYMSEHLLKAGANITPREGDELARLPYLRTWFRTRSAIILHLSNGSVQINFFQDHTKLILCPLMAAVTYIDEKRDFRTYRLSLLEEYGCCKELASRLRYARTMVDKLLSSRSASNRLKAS
Tau fibril FP: inhibitors of human tau fibril formation; 280,000 tested, 0.39% active; K18 P301L tau heparin fibrillization, Alexa594 FP, 6 h; P10636; Potency, µM (top dose mostly 57.7 µM), inactives show at the top dose activity, negative = inhibition, usual class: inhibitors; also: nearly all actives have a fitted effect of over 55% in size
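Steps: dispense K18 P301L tau (15 uM plus 0.24 uM Alexa 594 tracer, final) in pH 7 sodium acetate; add compound; add heparin (20 uM final); incubate 6 hr, 37 C; add ThT (30 uM final); after 1 hr ambient, read FP.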
* = called active by the depositor; ! = not confirmed by another sample; [ ] = dose if it differs, or a comment. Calls follow the shape of the dose curve; as a rule, active = well fitted curve in the direction sought with a large enough effect; inconclusive = small, poorly fitted or top-dose-only effect, or another doubt; inactive = no such curve, though single readings can be large; an effect the other way counts as inactive or inconclusive. Unless noted, % is scaled to controls: 0 for no effect and ±100 for the full control effect; potency is read from the fitted curve at half-maximal effect.

What do the screens show for `Cc1cccc(C)c1NCc1n[nH]c(=S)n1-c1ccccc1`?
VDR inhibitor: -15.5%; Tau ThT inhib: 10.7%; Sfp inh: 79.4µM*; Tau fluor counter: 3.8%; PLK1 PBD inh: -14.1%; Tau fibril FP: -5.7%

Results for O=C1OC(c2ccccc2)=C/C1=C/c1cccs1 ?
VDR inhibitor: 2.2%; Tau ThT inhib: 3.16µM*; Sfp inh: 50.1µM*; Tau fluor counter: inconclusive; PLK1 PBD inh: 2.0%; Tau fibril FP: inconclusive

Results for COc1cc(/C=N/N2CCN(C3c4ccccc4-c4ccccc43)CC2)cc(OC)c1O ?
VDR inhibitor: -8.0%; Tau ThT inhib: inconclusive; Sfp inh: 39.8µM*; Tau fluor counter: inconclusive; PLK1 PBD inh: 3.6%; Tau fibril FP: 12.1%

What do the screens show for `O=C(NN=Cc1ccc(OC(F)F)cc1)c1ccc(NS(=O)(=O)c2cccs2)cc1`?
VDR inhibitor: 3.9%; PLK1 PBD inh: -16.5%

How did COc1ccccc1NCC(=O)c1ccc(Cl)cc1 do in these assays?
VDR inhibitor: 79.4µM*; Sfp inh: 50.1µM*; PLK1 PBD inh: -11.6%

How did COCCCNS(=O)(=O)c1ccc2[nH]c3c(c2c1)CCCCC3 do in these assays?
VDR inhibitor: -5.0%; Sfp inh: -0.5%; PLK1 PBD inh: -7.6%

What do the screens show for `Cc1ccc(/C=C/C(=O)Nc2nccs2)o1`?
VDR inhibitor: -17.6%; Tau ThT inhib: inconclusive; Sfp inh: inconclusive; Tau fluor counter: -20.4%; PLK1 PBD inh: -14.0%; Tau fibril FP: inconclusive

How did CC(=O)OCC1=C(C(=O)O)N2C(=O)C(NC(=O)Cc3cccs3)C2SC1 (stereo not given) do in these assays?
Tau ThT inhib: 20µM*; Sfp inh: -51.7%; Tau fluor counter: -30.3%; Tau fibril FP: inconclusive

Results for COc1ccc(-c2ccc(CCC(=O)O)o2)cc1 ?
VDR inhibitor: inconclusive; Tau ThT inhib: inconclusive; Sfp inh: 14.1µM*; Tau fluor counter: -12.8%; PLK1 PBD inh: -25.4%; Tau fibril FP: -3.0%

How did COc1ccc(-n2nc3c(c2NC(=O)c2ccc4c(c2)OCO4)CS(=O)(=O)C3)cc1 do in these assays?
VDR inhibitor: -5.8%; Sfp inh: -15.7%; PLK1 PBD inh: -23.7%

Results for O=C(CC12CC3CC(CC(C3)C1)C2)NCc1ccc(F)cc1 ?
VDR inhibitor: -26.1%; Sfp inh: 8.2%; PLK1 PBD inh: 29.9µM*

How did COc1ccc(N=Nc2cc(C)ccc2O)cc1 do in these assays?
VDR inhibitor: 13.5%; Tau ThT inhib: 15.8µM*; Sfp inh: 3.5%; Tau fluor counter: inconclusive; PLK1 PBD inh: -15.4%; Tau fibril FP: 11.5%

How did Cc1ccc(C(=O)/C=C/c2ccccc2[N+](=O)[O-])cc1 do in these assays?
VDR inhibitor: inconclusive; Tau ThT inhib: inconclusive; Sfp inh: -16.0%; Tau fluor counter: -21.5%; PLK1 PBD inh: 26.7µM*; Tau fibril FP: 14.1%

Results for NC(=S)N/N=C/c1ncc(C(F)(F)F)cc1Cl ?
VDR inhibitor: inconclusive; Tau ThT inhib: -20.0%; Sfp inh: 25.1µM*; Tau fluor counter: -12.8%; PLK1 PBD inh: -4.1%; Tau fibril FP: -10.1%

How did CC(=O)Nc1ccc(S(=O)(=O)NC2=C(N3CCN(C)CC3)C(=O)c3ccccc3C2=O)cc1 do in these assays?
VDR inhibitor: 5.9%; Sfp inh: -9.5%; PLK1 PBD inh: -9.1%

What do the screens show for `CCOC(=O)C1CCCN(C(=O)c2ccc(-c3ccccc3)cc2)CC1` (stereo not given)?
PLK1 PBD inh: -5.8%

Results for COc1ccc(NC(=O)CCCn2cnc3ccccc3c2=O)cc1 ?
VDR inhibitor: 5.9%; Sfp inh: 50.1µM*; PLK1 PBD inh: inconclusive

What do the screens show for `CCN(CC)CCCC(C)n1c(-c2ccccc2)nc2c(N3CCOCC3)nc(C)nc21` (stereo not given)?
Tau ThT inhib: -0.4%; Sfp inh: 22.1%; Tau fluor counter: -0.5%; Tau fibril FP: -5.1%

What do the screens show for `O=C(NCCc1ccccn1)/C(=C/c1ccco1)NC(=O)c1ccccc1`?
VDR inhibitor: 14.0%; Tau ThT inhib: 1.5%; Sfp inh: inconclusive; Tau fluor counter: 20.2%[2.34 µM]; PLK1 PBD inh: 0.2%; Tau fibril FP: 4.0%

Results for CN(C)c1ccc(C(=C2C=CC(=[N+](C)C)C=C2)c2ccc(N(C)C)cc2)cc1 ?
VDR inhibitor: 39.8µM*; Tau ThT inhib: 5.01µM*; Sfp inh: 44.7µM*!; Tau fluor counter: 7.08µM*[quencher]; Tau fibril FP: 15.8µM*

How did C/C=C/C(=O)C[C@H]1CC[C@@H](C)[C@@H](CCO)O1 do in these assays?
VDR inhibitor: -8.0%; Tau ThT inhib: -4.2%; Sfp inh: -0.9%; Tau fluor counter: -6.5%; Tau fibril FP: -4.2%

Results for CN(C)c1ccc(C(CNS(=O)(=O)c2ccc(F)cc2)c2c[nH]c3ccccc23)cc1 (stereo not given) ?
VDR inhibitor: -10.1%; Tau ThT inhib: -11.5%; Sfp inh: 11.8%; Tau fluor counter: 11.2µM*[quencher]; PLK1 PBD inh: -19.2%; Tau fibril FP: 12.4%

Results for O=C(Nc1ccc(OC(F)(F)F)cc1)c1nc2ccccc2nc1N1CCCCC1 ?
VDR inhibitor: 2.2%; Tau ThT inhib: 0.8%; Tau fluor counter: -1.7%; Tau fibril FP: -4.0%

What do the screens show for `Cc1ccc(-c2cc(C(=O)NCc3ccccn3)c3ccccc3n2)cc1C`?
VDR inhibitor: inconclusive; Tau ThT inhib: inconclusive; Sfp inh: inconclusive; Tau fluor counter: -20.6%; PLK1 PBD inh: 23.8µM*; Tau fibril FP: -1.1%

Results for CCOC(=S)NC(=O)c1sc2ccccc2c1Cl ?
VDR inhibitor: -12.7%; Tau ThT inhib: inconclusive; Sfp inh: 44.7µM*; Tau fluor counter: -8.7%; PLK1 PBD inh: inconclusive; Tau fibril FP: 5.1%

Results for CC(C)(C)c1ccc(S(=O)(=O)c2cn(CC(=O)Nc3ccccc3)c3ccccc3c2=O)cc1 ?
VDR inhibitor: inconclusive; Tau ThT inhib: 6.4%; Tau fluor counter: -10.3%; Tau fibril FP: inconclusive

Results for CCO/C=C1\C(=O)N(c2ccccc2)C(=O)c2ccccc21 ?
VDR inhibitor: -15.3%; Tau ThT inhib: -7.9%; Sfp inh: -9.7%; Tau fluor counter: -2.6%; PLK1 PBD inh: -18.9%; Tau fibril FP: -3.0%

What do the screens show for `CCOC(=O)C(C)Sc1nc(-c2ccccn2)ncc1OC` (stereo not given)?
VDR inhibitor: 7.9%; Tau ThT inhib: -8.6%; Sfp inh: 35.5µM*; Tau fluor counter: -2.5%; PLK1 PBD inh: inconclusive; Tau fibril FP: -4.5%

What do the screens show for `CC(C)c1ccc(N2CCN(C(=O)c3ccccc3NC(=O)/C=C\C(=O)O)CC2)cc1`?
VDR inhibitor: 5.4%; Tau ThT inhib: -25.5%; Sfp inh: 79.4µM*; Tau fluor counter: -12.6%; PLK1 PBD inh: -8.9%; Tau fibril FP: -1.0%

Screening data (PubChem BioAssay)
